This note sets out measurements from the supplement of paper PMC10849652.

Common to all, as to assay: log2 fold change, soluble protein after heating vs DMSO (PISA); higher = thermal stabilisation; K562 cells, 10 uM, 30 min; active = over 0.2 and 3.5 SD of the protein, either way, in both replicates (recomputed)
Compound in experiment [1]: CS(=O)(=O)c1ccc(-c2cnc(N)c(C(=O)Nc3ccccc3)n2)cc1
The method in brief: (§1)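 Soluble protein was defined as the supernatant after 21,000xg for 90 min. It came from K562 cells at 2×10^6 cells/mL given 10 μM compound for 30 min, heated in aliquots for 3 min across 48°C-58°C, pooled, and extracted in PBS with 0.5% NP-40 at 4°C, and was quantified by TMTpro 16plex LC-MS/MS with equalised channel sums. Thermal stability against control samples, from duplicates, is reported as log2 fold change.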

Compound in a further experiment: C[C@@H](Oc1cc(-c2cnn(C3CCNCC3)c2)cnc1N)c1c(Cl)ccc(F)c1Cl [crizotinib]
The method in brief:
as §1

Compound in experiment [2]: C[C@@H]1COCCN1C2=NC(=NC(=C2)C3(CC3)S(=O)(=O)C)C4=C5C=CNC5=CC=C4
The method in brief: as §1

Compound in the next experiment: C[C@H](Nc1ncnc2nc[nH]c12)c1cc2cccc(Cl)c2c(=O)n1-c1ccccc1 [duvelisib]
The method in brief:
as §1

Compound in another experiment: Cc1cc(Nc2cc(CN3CCOCC3)c3nc(C)c(Cc4ccc(Cl)cc4F)n3n2)n[nH]1 [gandotinib]
The method in brief:
as §1

Compound in experiment [3]: Cc1cc(SCc2sc(-c3ccc(C(F)(F)F)cc3)nc2C)ccc1OCC(=O)O
The gist of the method:
as §1

Compound in another experiment: Cc1ccc(-n2nc(C(C)(C)C)cc2NC(=O)Nc2ccc(OCCN3CCOCC3)c3ccccc23)cc1 [doramapimod]
The method in brief:
as §1

Compound in a further experiment: Cc1ccc(C(=O)N(CCCN)[C@@H](c2nc3cc(Cl)ccc3c(=O)n2Cc2ccccc2)C(C)C)cc1 [ispinesib]
The method in brief:
as §1

Compound in the next experiment: Cc1ccc(NC(=O)c2ccc(CN3CC[C@H](N(C)C)C3)c(C(F)(F)F)c2)cc1Nc1nccc(-c2cncnc2)n1 [bafetinib]
The gist of the method:
as §1

Compound in experiment [4]: Cc1cccc(CC(=O)N2CCc3c2ccc(-c2cn(C)c4ncnc(N)c24)c3F)n1
The method in brief:
as §1

Compound in a further experiment: Cc1cn(-c2cc(NC(=O)c3ccc(C)c(Nc4nccc(-c5cccnc5)n4)c3)cc(C(F)(F)F)c2)cn1 [nilotinib]
The gist of the method:
as §1

Compound in experiment [5]: Cc1nc(Nc2n[nH]c3c2CN(C(=O)N[C@H](CN(C)C)c2ccccc2)C3(C)C)c2sccc2n1
The gist of the method: as §1

Compound in a further experiment: Cc1nc(Nc2ncc(C(=O)Nc3c(C)cccc3Cl)s2)cc(N2CCN(CCO)CC2)n1 [dasatinib]
The gist of the method: as §1

Compound in experiment [6]: Cc1ncc(-c2ccnc(Nc3ccc(S(C)(=O)=O)cc3)n2)n1C(C)C
The gist of the method:
as §1

Compound in experiment [7]: Cn1cc(-c2ccc3nnc(C(F)(F)c4ccc5ncccc5c4)n3n2)cn1
The method in brief:
as §1

Compound in another experiment: Cn1cncc1[C@@](N)(c1ccc(Cl)cc1)c1ccc2c(c1)c(-c1cccc(Cl)c1)cc(=O)n2C [tipifarnib]
The gist of the method:
as §1

Compound in another experiment: FC(F)(F)c1ccc(/C=C/c2nc(COc3ccc(CCCCn4ccnn4)cc3)co2)cc1 [mubritinib]
The method in brief: as §1

Compound in experiment [8]: C[C@H](C1=CC=C(C=C1)C(=O)NC2=C3C=CNC3=NC=C2)N
The method in brief:
as §1

Compound in a further experiment: Cc1cc(Nc2cc(N3CCN(C)CC3)nc(Sc3ccc(NC(=O)C4CC4)cc3)n2)n[nH]1 [tozasertib]
The gist of the method: as §1

Compound in experiment [9]: Cn1cc(-c2ccc3c(c2)CCN3C(=O)Cc2cccc(C(F)(F)F)c2)c2c(N)ncnc21
The gist of the method:
as §1

Targets with a hit are over-represented here; the source holds about 7,900 in all. About 0.6% of all pairs of compound and target were hits. Unmarked numbers belong to inactive results.

Sequence of UniProt Q01196 (Q01196 whole entry, looked up): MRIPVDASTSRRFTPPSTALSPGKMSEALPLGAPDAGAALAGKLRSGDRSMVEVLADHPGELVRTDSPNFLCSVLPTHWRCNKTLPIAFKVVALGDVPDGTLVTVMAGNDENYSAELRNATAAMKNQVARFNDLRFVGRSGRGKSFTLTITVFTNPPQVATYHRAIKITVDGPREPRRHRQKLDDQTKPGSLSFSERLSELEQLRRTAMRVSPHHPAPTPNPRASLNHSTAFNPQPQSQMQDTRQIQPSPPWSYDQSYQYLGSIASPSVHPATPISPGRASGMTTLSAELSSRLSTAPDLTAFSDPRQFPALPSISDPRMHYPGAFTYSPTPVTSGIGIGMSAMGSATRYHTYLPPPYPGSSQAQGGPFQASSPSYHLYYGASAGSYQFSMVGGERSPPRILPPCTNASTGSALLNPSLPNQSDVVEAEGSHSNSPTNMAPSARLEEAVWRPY
Sequence of UniProt Q6R327 (Q6R327 whole entry, looked up): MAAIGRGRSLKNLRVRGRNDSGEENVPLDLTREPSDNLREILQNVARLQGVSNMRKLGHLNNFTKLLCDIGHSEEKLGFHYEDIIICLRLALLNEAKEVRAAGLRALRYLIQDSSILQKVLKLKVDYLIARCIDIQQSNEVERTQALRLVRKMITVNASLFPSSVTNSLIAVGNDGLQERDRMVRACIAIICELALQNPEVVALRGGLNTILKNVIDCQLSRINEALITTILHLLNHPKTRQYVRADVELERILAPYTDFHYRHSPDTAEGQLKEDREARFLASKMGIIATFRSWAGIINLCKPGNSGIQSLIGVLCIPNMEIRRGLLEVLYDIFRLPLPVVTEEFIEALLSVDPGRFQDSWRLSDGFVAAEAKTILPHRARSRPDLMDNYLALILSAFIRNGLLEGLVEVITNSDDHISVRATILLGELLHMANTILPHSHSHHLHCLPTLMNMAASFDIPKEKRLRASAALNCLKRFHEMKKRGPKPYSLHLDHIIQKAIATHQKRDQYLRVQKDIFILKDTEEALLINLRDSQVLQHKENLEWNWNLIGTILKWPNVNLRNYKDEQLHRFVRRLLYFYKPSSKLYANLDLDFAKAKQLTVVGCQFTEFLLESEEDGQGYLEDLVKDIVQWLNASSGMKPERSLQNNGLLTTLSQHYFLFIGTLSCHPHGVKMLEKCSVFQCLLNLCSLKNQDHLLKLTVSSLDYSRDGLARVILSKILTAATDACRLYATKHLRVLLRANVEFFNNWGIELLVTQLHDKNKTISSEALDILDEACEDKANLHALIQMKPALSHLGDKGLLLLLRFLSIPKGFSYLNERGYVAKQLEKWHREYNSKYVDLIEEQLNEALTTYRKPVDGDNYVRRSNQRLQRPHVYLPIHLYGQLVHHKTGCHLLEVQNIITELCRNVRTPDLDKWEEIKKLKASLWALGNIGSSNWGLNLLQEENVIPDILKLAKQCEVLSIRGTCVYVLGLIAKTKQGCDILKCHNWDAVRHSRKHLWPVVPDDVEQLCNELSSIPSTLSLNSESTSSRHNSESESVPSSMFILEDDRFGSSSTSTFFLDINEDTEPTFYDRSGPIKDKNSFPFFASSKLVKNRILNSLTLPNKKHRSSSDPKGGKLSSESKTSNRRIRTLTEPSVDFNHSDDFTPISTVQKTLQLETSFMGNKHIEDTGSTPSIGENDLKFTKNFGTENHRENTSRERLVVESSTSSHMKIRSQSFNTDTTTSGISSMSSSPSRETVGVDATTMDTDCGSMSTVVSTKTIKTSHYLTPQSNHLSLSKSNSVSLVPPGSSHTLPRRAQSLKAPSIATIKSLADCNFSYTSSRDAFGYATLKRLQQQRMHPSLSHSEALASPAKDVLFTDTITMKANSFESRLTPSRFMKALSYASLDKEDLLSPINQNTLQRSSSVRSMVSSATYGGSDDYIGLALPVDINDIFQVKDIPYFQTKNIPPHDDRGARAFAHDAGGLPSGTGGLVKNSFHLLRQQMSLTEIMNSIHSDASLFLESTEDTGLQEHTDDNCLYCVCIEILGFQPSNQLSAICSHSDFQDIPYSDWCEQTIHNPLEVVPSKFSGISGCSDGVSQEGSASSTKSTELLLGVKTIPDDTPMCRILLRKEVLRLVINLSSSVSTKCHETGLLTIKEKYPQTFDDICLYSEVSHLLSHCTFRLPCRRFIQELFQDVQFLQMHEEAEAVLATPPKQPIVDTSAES
Sequence of UniProt Q96NL6 (Q96NL6 whole entry, looked up): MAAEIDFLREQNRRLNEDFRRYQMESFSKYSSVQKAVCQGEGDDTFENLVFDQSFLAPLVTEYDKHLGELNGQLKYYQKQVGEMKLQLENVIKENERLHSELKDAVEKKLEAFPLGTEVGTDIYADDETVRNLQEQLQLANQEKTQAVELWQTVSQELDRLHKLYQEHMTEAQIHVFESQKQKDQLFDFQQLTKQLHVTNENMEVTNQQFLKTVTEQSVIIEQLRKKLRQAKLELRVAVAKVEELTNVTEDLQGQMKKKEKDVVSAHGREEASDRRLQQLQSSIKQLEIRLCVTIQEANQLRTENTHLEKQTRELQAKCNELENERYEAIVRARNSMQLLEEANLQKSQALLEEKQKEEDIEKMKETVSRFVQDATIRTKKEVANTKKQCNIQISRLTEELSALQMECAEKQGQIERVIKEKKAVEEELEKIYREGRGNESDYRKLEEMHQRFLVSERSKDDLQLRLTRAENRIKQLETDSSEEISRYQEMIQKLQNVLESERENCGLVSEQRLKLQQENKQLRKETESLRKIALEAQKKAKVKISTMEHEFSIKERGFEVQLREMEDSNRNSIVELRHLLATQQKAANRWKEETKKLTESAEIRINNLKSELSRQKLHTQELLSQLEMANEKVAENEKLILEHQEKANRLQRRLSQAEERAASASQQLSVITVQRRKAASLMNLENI
Sequence of UniProt Q9NRX5 (Q9NRX5 whole entry, looked up): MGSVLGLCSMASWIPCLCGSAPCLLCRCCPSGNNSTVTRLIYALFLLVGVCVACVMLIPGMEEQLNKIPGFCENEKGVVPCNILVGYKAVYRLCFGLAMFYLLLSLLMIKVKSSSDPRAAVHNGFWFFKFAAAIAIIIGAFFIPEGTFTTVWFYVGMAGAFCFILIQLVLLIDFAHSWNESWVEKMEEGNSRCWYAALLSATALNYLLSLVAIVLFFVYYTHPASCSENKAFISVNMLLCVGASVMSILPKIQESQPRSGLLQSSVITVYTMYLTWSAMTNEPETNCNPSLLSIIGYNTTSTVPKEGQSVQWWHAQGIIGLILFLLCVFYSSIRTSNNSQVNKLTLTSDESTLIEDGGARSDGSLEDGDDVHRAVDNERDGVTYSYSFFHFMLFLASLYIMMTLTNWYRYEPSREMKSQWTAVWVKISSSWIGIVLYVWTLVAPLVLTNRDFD
Sequence of UniProt O95716 (O95716 whole entry, looked up): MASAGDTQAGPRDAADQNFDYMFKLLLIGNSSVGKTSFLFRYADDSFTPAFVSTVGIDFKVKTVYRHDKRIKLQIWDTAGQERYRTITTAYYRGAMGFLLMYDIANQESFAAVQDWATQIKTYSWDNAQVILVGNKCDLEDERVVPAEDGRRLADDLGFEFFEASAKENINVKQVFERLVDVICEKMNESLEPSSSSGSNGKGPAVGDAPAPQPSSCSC
Sequence of UniProt A1X283 (A1X283 whole entry, looked up): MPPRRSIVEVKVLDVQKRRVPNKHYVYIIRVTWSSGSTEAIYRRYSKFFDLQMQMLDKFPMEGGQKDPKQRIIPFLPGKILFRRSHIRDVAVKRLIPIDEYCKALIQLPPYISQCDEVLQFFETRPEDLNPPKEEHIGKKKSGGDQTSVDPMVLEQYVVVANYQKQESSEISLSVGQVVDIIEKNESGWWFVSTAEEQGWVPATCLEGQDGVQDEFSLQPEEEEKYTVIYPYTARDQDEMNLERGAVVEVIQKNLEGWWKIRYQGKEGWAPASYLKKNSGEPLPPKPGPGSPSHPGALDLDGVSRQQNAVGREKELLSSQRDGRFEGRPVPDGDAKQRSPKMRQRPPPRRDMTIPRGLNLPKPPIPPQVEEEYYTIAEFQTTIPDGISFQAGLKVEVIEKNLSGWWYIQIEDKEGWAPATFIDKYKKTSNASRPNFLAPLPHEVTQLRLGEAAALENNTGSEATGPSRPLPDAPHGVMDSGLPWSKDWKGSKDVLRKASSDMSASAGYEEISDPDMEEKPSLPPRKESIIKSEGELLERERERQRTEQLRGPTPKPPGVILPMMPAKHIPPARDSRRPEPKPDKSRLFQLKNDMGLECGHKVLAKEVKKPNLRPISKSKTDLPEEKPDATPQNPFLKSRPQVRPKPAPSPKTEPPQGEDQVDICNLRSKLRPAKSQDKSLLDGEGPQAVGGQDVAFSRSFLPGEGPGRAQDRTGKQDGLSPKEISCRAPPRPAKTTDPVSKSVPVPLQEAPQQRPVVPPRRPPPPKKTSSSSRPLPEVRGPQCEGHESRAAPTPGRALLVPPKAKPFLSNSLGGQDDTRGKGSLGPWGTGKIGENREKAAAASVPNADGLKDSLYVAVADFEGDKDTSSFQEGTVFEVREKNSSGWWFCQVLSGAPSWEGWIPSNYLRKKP
Sequence of UniProt Q96GF1 (Q96GF1 whole entry, looked up): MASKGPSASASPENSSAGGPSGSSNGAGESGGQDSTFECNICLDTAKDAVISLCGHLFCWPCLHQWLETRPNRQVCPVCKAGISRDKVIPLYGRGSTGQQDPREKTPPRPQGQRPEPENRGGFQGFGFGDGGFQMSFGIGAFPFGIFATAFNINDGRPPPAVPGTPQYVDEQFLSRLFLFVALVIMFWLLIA

In the case of RUNX1 isoform 8 (UniProt Q01196), the log2 fold change in experiment [1] is 0.106; with crizotinib, -0.066; in [2], 0.089; with duvelisib, -0.045; with gandotinib it was 0.088; in experiment [3], 0.178. In addition, the log2 fold change with doramapimod was 0.054; in the experiment with ispinesib, 0.155; in the experiment with bafetinib, -0.149; in experiment [4], -0.224; in the experiment with nilotinib, -0.07; in experiment [5], -0.281. In addition, the log2 fold change with dasatinib is -0.082; in experiment [6], -0.209; in [7] it was -0.104; with tipifarnib, 0.001; in the experiment with mubritinib, 0.01.
Consider SCLT1 (UniProt Q96NL6), for which the log2 fold change was 0.148 in experiment [1]; 0.003 with crizotinib; -0.081 in [8]; 0.038 with duvelisib; 0.149 in the experiment with gandotinib; -0.144 with tozasertib. The log2 fold change in [3] was -0.028; in the experiment with doramapimod, 0.055; with bafetinib, 0.087; in [4], -0.009; in the experiment with nilotinib, -0.099; in experiment [5], -0.043. The log2 fold change with dasatinib is -0.052; in experiment [6], 0.041; in experiment [9], 0.191; in the experiment with mubritinib, 0.098.
For SERINC1 (UniProt Q9NRX5), the log2 fold change in [1] was 0.075; with crizotinib, -0.197; in experiment [2], 0.037; in the experiment with duvelisib it was 0.03; in the experiment with tozasertib it was 0.125; in [3], -0.016. Further, the log2 fold change with doramapimod was 0.068; with ispinesib it was -0.048; in the experiment with bafetinib, -0.135; with nilotinib, 0.121; in experiment [5], 0.081; with dasatinib it was -0.034. In addition, the log2 fold change is -0.064 in [6], 0.054 in experiment [7], -0.112 with tipifarnib and 0.057 with mubritinib.
Regarding RAB3D (UniProt O95716), the log2 fold change in experiment [8] is -0.031; in the experiment with duvelisib, -0.106; in the experiment with gandotinib, 0.083; in the experiment with tozasertib, 0.021; in [3] it was -0.115; in the experiment with ispinesib, 0.2. For the same target, the log2 fold change was -0.142 with bafetinib; -0.052 in experiment [4]; 0.01 in the experiment with nilotinib; 0.066 in experiment [5]; 0.221 with dasatinib; -0.116 in experiment [6]. The log2 fold change in [9] is 0.075; in experiment [7], -0.201; in the experiment with tipifarnib, 0.065; in the experiment with mubritinib, 0.285.
Turning to SLC1A3 (UniProt P43003), the log2 fold change is 0.167 in [2]; -0.039 in experiment [8]; -0.084 with duvelisib; -0.042 with gandotinib; -0.194 with tozasertib; 0.201 in [3]. Further, the log2 fold change in the experiment with ispinesib was 0.126; with bafetinib, -0.051; in [4], 0.013; with nilotinib, 0.131; in experiment [5], -0.063; with dasatinib, -0.203. Further, the log2 fold change is -0.077 in experiment [6]; 0.133 in experiment [9]; -0.009 in [7]; 0.054 with tipifarnib; 0.096 in the experiment with mubritinib.
As to RAD50, A0A494C0Y7, the log2 fold change in experiment [1] is 0.029; with crizotinib it was -0.024; in experiment [8] it was 0.204; in the experiment with duvelisib, 0.067; in the experiment with gandotinib, 0.021; with tozasertib, -0.042. In addition, the log2 fold change in experiment [3] is 0.054; with doramapimod, 0.034; with ispinesib, -0.054; with bafetinib it was -0.022; in [4] it was -0.249; in the experiment with dasatinib, 0.028. Besides, the log2 fold change was -0.012 in [9], 0.016 in [7], 0.058 with tipifarnib and 0.167 with mubritinib.
Take SH3PXD2B (UniProt A1X283): the log2 fold change in experiment [1] was 0.002; in [2], 0.246; in experiment [8] it was 0.055; with gandotinib it was 0.077; with tozasertib it was -0.1; with bafetinib it was -0.954 (active). In addition, the log2 fold change in [4] was -0.058; in the experiment with nilotinib it was -0.124; in experiment [5], 0.129; in experiment [6] it was -0.152; in experiment [9], 0.024; with mubritinib, 0.
Take SAFB2 (UniProt K7EQU4): the log2 fold change in the experiment with crizotinib is -0.244; in experiment [2], 0.275; with doramapimod, -0.04; in the experiment with bafetinib it was -0.053; in the experiment with nilotinib it was 0.155; in [5], 0.162. Further, the log2 fold change in [6] is -0.113.
As for RICTOR isoform 3 (UniProt Q6R327), the log2 fold change is -0.017 in [1]; -0.146 in experiment [2]; -0.027 with duvelisib; -0.015 with gandotinib; -0.127 in the experiment with tozasertib; -0.072 in experiment [3]. The log2 fold change in experiment [4] is 0.141; in the experiment with nilotinib, -0.102; in [5] it was 0.176; with dasatinib it was -0.044; in experiment [6], -0.023; with tipifarnib, -0.052.
Take RPS6KA5 (UniProt O75582): the log2 fold change is -0.393 in the experiment with crizotinib; 0.045 in experiment [2]; -0.016 in the experiment with doramapimod; 0.018 with ispinesib; -0.098 in experiment [7]; -0.07 with tipifarnib. For the same target, the log2 fold change with mubritinib was -0.171.
As for RNF185 (UniProt Q96GF1), the log2 fold change in experiment [8] was -0.036; with gandotinib, 0.104; with tozasertib it was -0.112; with ispinesib it was -0.024; with bafetinib it was 0.189; in experiment [4], -0.037. The log2 fold change with nilotinib is -0.027; in experiment [5], -0.001; in experiment [6] it was -0.022; in experiment [9] it was 0.089; in [7], 0.218; in the experiment with tipifarnib, 0.045. Moreover, in the experiment with mubritinib, the log2 fold change was 0.057.
